The source of these data is PubChem BioAssay.

Experiment [1] is described as follows: polyglutamine-triggered caspase-3 activation inhibitors, cell-based (AID 1583). Particulars: polyglutamine-induced caspase-3 activation, cell assay; stronger effect = higher value;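 tested at 10 µM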.
The nature of experiment [2]: suppressors of polyQ aggregation in yeast, 75Q-TubU reporter (AID 1593). Particulars: Yeast 75Q polyglutamine aggregation reporter.
Experiment [3] can be described thus: rescue of polyQ-huntingtin neuronal dysfunction in worms, whole organism, C. elegans mechanosensory neurons, N-terminal huntingtin (AID 1599). Particulars: touch response, stronger effect = higher value.
Experiment [4] in a line: inhibitors of mitochondrial cytochrome c release, biochemical, purified mitochondria (AID 1603).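 Further: mouse liver mitochondria challenged with calcium chloride; signal normalized to the plate average as 100%.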 Particulars: stronger effect = lower value.
Experiment [5] can be described thus: inhibitors of polyQ protein aggregation (AID 1604). The settings on record: polyglutamine-induced protein aggregation inhibition assay; stronger effect = higher value; tested at 2.5 µM.
A short description of experiment [6]: enhancers of glutamate uptake in motor neurons, MN-1 cell line (AID 1612).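 Further: tested at 1 µM final; 0% = mean of DMSO vehicle wells on each plate; positive means more glutamate uptake than control and negative means less.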 Particulars: MN-1 motor neuron cells, stronger effect = higher value.
Experiment [7] can be described thus: suppressors of polyglutamine aggregation in yeast, 75Q-TubH (AID 1616). The settings on record: S. cerevisiae 75Q-TubH polyglutamine aggregation suppression; stronger effect = higher value.
Experiment [8] is described as follows: hESC survival regulators, cell-based (AID 493140).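 Further: cells exposed to compounds for four days before counting.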 The settings on record: human embryonic stem cell survival screen; stronger effect = higher value.
The nature of experiment [9]: Cy5 fluorescence interference with SSB-bound oligo, artefact control for HCV NS3 helicase inhibitor project, biochemical, NIH Clinical Collection, E. coli SSB (AID 743268).
The subject of experiment [10] is Hepatitis C virus NS3 helicase. Kind of experiment: HCV NS3 helicase inhibitors, primary screen, biochemical, fluorescence polarization, NIH Clinical Collection (AID 743270). Particulars: NS3 helicase binding to Cy5-dT15 DNA, stronger effect = higher value, concentration not given here.
In experiment [11] the target is 6-phosphogluconate dehydrogenase, decarboxylating (Homo sapiens) (UniProt P52209). Kind of experiment: 6PGD enzyme inhibitors, primary screen, biochemical, human, recombinant enzyme, NADPH absorbance (AID 1159550;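 active means at least 20% inhibition of 6-phosphogluconate dehydrogenase activity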). The settings on record: recombinant 6PGD, NADPH absorbance 341 nm; at 10 µM; stronger effect = higher value.
Chain of 6-phosphogluconate dehydrogenase, decarboxylating (Homo sapiens) (P52209 whole entry, looked up): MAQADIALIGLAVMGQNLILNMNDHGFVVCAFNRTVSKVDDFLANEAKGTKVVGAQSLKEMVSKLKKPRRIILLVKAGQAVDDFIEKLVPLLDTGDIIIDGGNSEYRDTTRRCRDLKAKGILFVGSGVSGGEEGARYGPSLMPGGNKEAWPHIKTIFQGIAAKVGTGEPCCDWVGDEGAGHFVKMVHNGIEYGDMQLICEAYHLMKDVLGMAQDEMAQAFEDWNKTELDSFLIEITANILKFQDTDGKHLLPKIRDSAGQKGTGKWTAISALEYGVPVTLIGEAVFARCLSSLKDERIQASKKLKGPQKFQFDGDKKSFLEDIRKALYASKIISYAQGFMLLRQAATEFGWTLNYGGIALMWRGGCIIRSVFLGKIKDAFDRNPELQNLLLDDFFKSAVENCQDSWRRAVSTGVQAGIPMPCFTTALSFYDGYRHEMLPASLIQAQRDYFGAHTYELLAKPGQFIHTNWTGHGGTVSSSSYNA
Experiment [12] can be described thus: differential killing of epithelial or mesenchymal cells, primary screen, imaging, PC-3E GFP, TEM4-18 mCherry, co-culture (AID 1345086;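 active means compounds killing one labelled cell type while sparing the other, by normalised counts and ratio limits, not self-fluorescent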;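 on all read-outs here: cells exposed to compound for 72 h before imaging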;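 on red/green cell ratio (normalised): normalised mesenchymal count divided by normalised epithelial count so high means epithelial killing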). The settings on record: imaging cell counts, at 1 µM; for red/green cell ratio (normalised): actives lie on both sides, counts scaled to control wells, 1 = unselective.
Experiment [13] can be described thus: SU-DIPG-VI glioma cell viability, MIPE4.0 library, CellTiter-Glo luminescence, qHTS (AID 1347066; cut-off not given, nearly all actives have AC50 up to about 30 µM;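 further: cells exposed to compound for 48 hours before readout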). The settings on record: CellTiter-Glo ATP luminescence. Background: In ATP-based viability assays light output follows the ATP content of the culture.
The nature of experiment [14]: survival rescue of mitochondrial mutant cells in low glucose, primary screen, MELAS cybrids, Rieske KO mouse fibroblasts, CellTiter-Glo (AID 1508586;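 active means mean z-score across replicates of 1.96 or higher in either the MELAS or the Rieske mutant cell line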;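 further: z relative to plate mean and SD of compound and empty wells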).
Experiment [15] addresses NAD(+) hydrolase SARM1 (Homo sapiens) (UniProt Q6SZW1). Kind of experiment: SARM1 TIR NADase inhibitors, cell lysate, NAD-Glo luminescence (AID 1508614;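 active means compound whose remaining NAD level is above about 45 nM, limit read from the data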). Particulars: SAM-TIR HEK293T lysate NADase, at 1 µM, stronger effect = higher value.
In experiment [16] the target is Mitogen-activated protein kinase 7 (Homo sapiens) (UniProt Q13164). Kind of experiment: ERK5 transactivation activators in reporter cells, primary screen, cell-based, HTS (AID 1508626;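 active means luciferase signal above three times the same-plate solvent-only control wells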;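 further: luciferase driven by Gal4-ERK5 fusion binding five Gal4 sites before minimal TATA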). The settings on record: HeLa Gal4-ERK5 transactivation, 18 h, at 5 µM, stronger effect = higher value.
Chain of Mitogen-activated protein kinase 7 (Homo sapiens) (Q13164 whole entry, looked up, the tested form may be a part): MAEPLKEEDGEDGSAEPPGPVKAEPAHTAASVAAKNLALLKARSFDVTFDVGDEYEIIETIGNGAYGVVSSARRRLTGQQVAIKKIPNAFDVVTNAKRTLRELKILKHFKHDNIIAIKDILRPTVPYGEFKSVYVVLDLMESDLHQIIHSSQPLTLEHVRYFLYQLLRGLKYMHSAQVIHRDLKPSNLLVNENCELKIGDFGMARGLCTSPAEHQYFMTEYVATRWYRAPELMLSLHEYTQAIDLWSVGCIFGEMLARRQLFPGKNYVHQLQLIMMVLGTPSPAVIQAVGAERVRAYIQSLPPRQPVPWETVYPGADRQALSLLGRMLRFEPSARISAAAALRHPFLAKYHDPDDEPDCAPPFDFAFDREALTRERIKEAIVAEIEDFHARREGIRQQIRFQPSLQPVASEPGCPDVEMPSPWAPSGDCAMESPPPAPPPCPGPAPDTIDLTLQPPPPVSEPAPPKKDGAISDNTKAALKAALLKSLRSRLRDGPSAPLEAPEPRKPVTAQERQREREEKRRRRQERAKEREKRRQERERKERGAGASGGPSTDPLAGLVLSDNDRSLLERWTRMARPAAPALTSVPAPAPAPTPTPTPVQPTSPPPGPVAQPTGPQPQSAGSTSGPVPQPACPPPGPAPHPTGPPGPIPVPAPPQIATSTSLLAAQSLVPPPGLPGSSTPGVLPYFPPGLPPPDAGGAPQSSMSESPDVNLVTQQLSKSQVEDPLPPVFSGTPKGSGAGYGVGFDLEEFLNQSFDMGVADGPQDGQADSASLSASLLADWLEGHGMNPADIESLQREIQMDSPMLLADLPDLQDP
Experiment [17] is described as follows: viability rescue of complex I mutant cybrids, primary screen, cell-based, galactose medium, ATP luminescence (AID 1645843;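 active means z-score of at least 1.8 in each of two replicates, scored against plate mean and spread of sample wells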;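 further: positive z means more ATP and so rescue of galactose-driven cybrid death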). The settings on record: complex I mutant cybrid cells, 72 h, stronger effect = higher value.
Experiment [18] can be described thus: liver-stage malaria parasite growth inhibition, primary screen, cell-based, HepG2, luciferase luminescence, HepG2 viability (AID 624349; in the data active means parasite load remaining mostly below about 12%, no sharp cut-off; inactive means mostly above about 10%;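 further: 100% = mean of DMSO negative control wells on the same plate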). The settings on record: P. berghei liver stage in HepG2, luciferase luminescence, concentration not given here; parasite load remaining: stronger effect = lower value; viability: measured here: HepG2 viability without parasites.
The nature of experiment [19]: sensitizers of A549 cells to miR-34 induction, primary screen, imaging, A549 dox-inducible miR-34, nuclei and caspase counts (AID 1347080;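 active means compounds whose cell count with miR-34 switched on is under 0.7 times the count with it off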). The settings on record: A549 miR-34 inducible, Hoechst nuclei count, 48 h.
Where [20] appears, read: measured here: epithelial PC-3E GFP cell survival.
Where [21] appears, read: measured here: mesenchymal TEM4-18 mCherry cell survival.
Where [22] appears, read: MELAS cybrid survival, CellTiter-Glo 48 h, stronger effect = higher value.
[23] abbreviates: Rieske KO mouse fibroblast survival, CellTiter-Glo 72 h.
The mark [24] stands for this setting: stronger effect = lower value, cell number ratio, induced over uninduced.
Where [25] appears, read: measured here: relative caspase fold change +Dox/-Dox.
Setting [26] is: measured here: total cells with miR-34 induction, stronger effect = lower value.
Where [27] appears, read: measured here: total cells without miR-34 induction.

Each structure is given as a SMILES string. “And” between values parts separate entries of the source, which are not always exact repeats. Equal entries are not always repeated. Results filed as inconclusive are left out. For some of these results: Measured potencies and affinities stand elsewhere. The source made the active and inactive calls. Unless noted, how the calls were made is not given here.

Chain of NAD(+) hydrolase SARM1 (Homo sapiens) (Q6SZW1 whole entry, looked up, the tested form may be a part): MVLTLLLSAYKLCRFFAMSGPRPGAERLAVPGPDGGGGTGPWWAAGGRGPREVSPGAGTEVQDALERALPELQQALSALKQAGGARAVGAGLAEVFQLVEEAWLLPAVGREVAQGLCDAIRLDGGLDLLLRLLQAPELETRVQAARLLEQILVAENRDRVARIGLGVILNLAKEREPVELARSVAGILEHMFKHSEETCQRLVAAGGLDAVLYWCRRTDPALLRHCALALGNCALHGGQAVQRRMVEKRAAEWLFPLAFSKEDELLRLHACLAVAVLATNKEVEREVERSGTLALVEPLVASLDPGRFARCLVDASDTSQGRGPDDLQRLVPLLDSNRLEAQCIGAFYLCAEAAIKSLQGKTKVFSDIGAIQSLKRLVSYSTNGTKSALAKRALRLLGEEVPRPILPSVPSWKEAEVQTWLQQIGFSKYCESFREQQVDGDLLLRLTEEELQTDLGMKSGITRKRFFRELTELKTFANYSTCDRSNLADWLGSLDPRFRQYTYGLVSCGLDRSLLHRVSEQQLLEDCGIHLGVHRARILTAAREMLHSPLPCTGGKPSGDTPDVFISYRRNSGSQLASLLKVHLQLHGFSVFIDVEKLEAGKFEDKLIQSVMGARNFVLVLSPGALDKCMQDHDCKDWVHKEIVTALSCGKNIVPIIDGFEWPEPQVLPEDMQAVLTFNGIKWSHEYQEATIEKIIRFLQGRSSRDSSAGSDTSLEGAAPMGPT

A word on the inhibition: it is the drop in the measured response relative to a control, in per cent. For the molecule `COc1ccc2c3c1O[C@H]1C[C@@H](O)C=C[C@@]31CCN(C)C2`, the inhibition in [1] was -3.14%; in experiment [10], -2.77% (inactive); in [11], 6.78% (inactive). For the same molecule, in experiment [2], the score was found to be 1.34. The rescue above control in experiment [3] was 0.01. Besides, the cytochrome c release ratio in [4] is 0.63. Besides, the inhibition of aggregation in [5] turned out to be 91.6%. Further, in experiment [6], the glutamate uptake change amounted to 5.19%. In experiment [7], the aggregation suppression score was 1.04. The survival in [8] is 11.9 (inactive). Moreover, the fluorescence ratio in experiment [9] is 1.03 (inactive). In addition, the red/green cell ratio (normalised) in [12] was 1.15 (inactive). Further, the values for the normalised cell number in [12] (setting [20]) and in [12] (setting [21]) were 1 and 1.15, respectively. Moreover, in experiment [13], the outcome was inactive. Further, the z-score was 0.162 (inactive) and -0.253 (inactive) in experiment [14] (setting [22]); 0.459 and -0.846 in [14] (setting [23]); 0.28 (inactive) and 0.575 (inactive) in experiment [17]. For the same molecule, the remaining NAD in experiment [15] is 10 nM (inactive). In addition, the luciferase signal in experiment [16] is 64 AU (inactive).
As to `COc1cccc(-c2cc(=O)c3ccc(OC)cc3o2)c1`, in experiment [11], the inhibition was -2.44% (inactive). Further, the red/green cell ratio (normalised) in [12] was 1.01 (inactive). The normalised cell number in experiment [12] (setting [20]) was 1.02; in experiment [12] (setting [21]) it was 1.03.
For the molecule `CC(CCc1ccccc1)NCC(O)c1ccc(O)c(C(N)=O)c1` (stereo not drawn), the inhibition in [1] is 1.38%; in experiment [10] it was -2.27% (inactive); in [11], 0.489% (inactive). The score in [2] turned out to be 1.61. The molecule further showed a rescue above control in [3] of 19.4. In [4], the cytochrome c release ratio was 0.72. In [5], the inhibition of aggregation worked out at 83.1%. The glutamate uptake change in [6] was -2.28%. This molecule registered an aggregation suppression score in [7] of 1.14. In addition, in experiment [8], the survival was 19.1 (inactive). The fluorescence ratio in experiment [9] was 1.06 (inactive). Also, the red/green cell ratio (normalised) in experiment [12] was 1.34 (inactive). Further, the normalised cell number was determined as 0.93 in experiment [12] (setting [20]) and 1.24 in [12] (setting [21]). Moreover, the z-score in experiment [14] (setting [22]) is -0.172 (inactive) and 0.637 (inactive); in experiment [14] (setting [23]) it was -0.173 and -0.159; in experiment [17], -0.94 (inactive) and 0.995 (inactive). Also, the remaining NAD in [15] is 10 nM (inactive). In addition, the luciferase signal in experiment [16] is 116 AU (inactive).
Broadly, the viability is a read-out of living cells in per cent, often relative to untreated cells. For `C#C[C@]1(OC(C)=O)CC[C@H]2[C@@H]3CCC4=CC(=O)CC[C@@H]4[C@H]3CC[C@@]21C`, the parasite load remaining in experiment [18] was 26.4% (inactive). In addition, the viability in experiment [18] was found to be 96.7%. In experiment [9], the fluorescence ratio is 1.05 (inactive). The inhibition in [10] is -3.18% (inactive); in experiment [11], -1.74% (inactive). Moreover, the figures for the fold change in experiment [19] (setting [24]) and in experiment [19] (setting [25]) were 0.989 (inactive) and 1.09, respectively. Besides, the cell count in experiment [19] (setting [26]) was 9170; in experiment [19] (setting [27]) it was 9280. Further, the remaining NAD in [15] is 24 nM (inactive). Moreover, the luciferase signal in experiment [16] was 28 AU (inactive). The z-score in experiment [17] was -1.36 (inactive).
In the case of `CCC(=O)OCC(=O)[C@@]1(OC(=O)CC)[C@@H](C)C[C@H]2[C@@H]3CCC4=CC(=O)C=C[C@]4(C)[C@@]3(Cl)[C@@H](O)C[C@@]21C`, the parasite load remaining in experiment [18] was 87.4% (inactive) and 97.8% (inactive). The viability in [18] was 126% and 93.5%. The fluorescence ratio in [9] is 1.01 (inactive). The inhibition in experiment [10] is 0.45% (inactive); in experiment [11], -4.35% (inactive). In addition, the fold change in experiment [19] (setting [24]) is 0.914 (inactive) and 0.792 (inactive); in [19] (setting [25]), 1.6 and 1.23. Also, the cell count in [19] (setting [26]) was 6840 and 6120; in [19] (setting [27]), 7490 and 7730. Besides, the z-score in experiment [14] (setting [22]) was 0.616 (inactive); in [14] (setting [23]), 1.23; in experiment [17] it was -1.24 (inactive). In addition, the remaining NAD in experiment [15] was 10 nM (inactive). For the same molecule, in [16], the luciferase signal is 188 AU (inactive).
As for `Cc1cc(=O)oc2cc(O)cc(O)c12`, the inhibition in experiment [11] was 3.6% (inactive). For the same molecule, the red/green cell ratio (normalised) in [12] is 0.8 (inactive). For the same molecule, the normalised cell number in experiment [12] (setting [20]) worked out at 1.18; in experiment [12] (setting [21]), 0.94.
